From PubChem BioAssay (NCATS)
Values joined by “and” are separate entries in the source; they are usually repeats but may differ in a detail not shown here. Identical values can stand only once. Inconclusive results are not listed. Active and inactive are the calls of the source. The call rests on the fitted dose curve; in most records, active means well fitted inhibition curve with a large enough effect; inconclusive means small, poorly fitted or top-dose-only effect; inactive means flat fitted curve, though single readings scatter. Where a SMILES comes first, the peptide text is derived from it. [ ]: non-standard residue; d: D form. pGlu = O=C1CC[C@@H](C(=O)O)N1; Thz = O=C(O)[C@@H]1CSCN1

How the values were obtained:
Assay in all cases: qHTS profiling for inhibitors of Plasmodium falciparum proliferation (AID 504749); further: nearly all actives have a fitted effect of over 60% in size
Details in all cases: P. falciparum in erythrocytes, SYBR Green DNA, 72 h; series mostly up to 28.7 µM
HB3 = test system: HB3
How it was run: (§1)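 Readout was DNA-dye fluorescence from lysed cultures, ex 485/em 535 nm. Parasitized red cells had grown 72 h with compound; data scaled between 0.29 uM artemisinin and DMSO wells and corrected using vehicle-only plates.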

ICS = test system: ICS
How it was run: as §1

JCK = test system: JCK
How it was run: as §1

N140 = test system: N140
How it was run: as §1

P93_24 = test system: P93_24
How it was run: as §1

P94_40 = test system: P94_40
How it was run: as §1

PAD = test system: PAD
How it was run: as §1

PC15 = test system: PC15
How it was run: as §1

PC26 = test system: PC26
How it was run: as §1

PC49 = test system: PC49
How it was run: as §1

Measured: Potency
Potency means the concentration at half of the fitted maximal effect.

CC(C(=O)O)c1ccc2c(c1)[nH]c1ccc(Cl)cc12 (stereo not drawn)
inactive: all assays above

O=C1CC[C@@H](C(=O)N2CSC[C@H]2C(=O)O)N1 ([pGlu]-[Thz]-OH)
inactive: all assays above

Cc1[nH]cnc1CN1CCc2c(c3ccccc3n2C)C1=O
inactive: all assays above

[O-][n+]1ccccc1SSc1cccc[n+]1[O-]
active: HB3 0.891 µM | ICS 0.794 µM | JCK 4.47 µM | N140 0.708 µM | P93_24 1 µM | P94_40 0.794 µM | PAD 0.891 µM | PC15 2.24 µM | PC26 1.51 µM | PC49 1.41 µM

COc1cc2c3cc1Oc1cc(ccc1O)C[C@@H]1c4c(cc(OC)c(O)c4Oc4ccc(cc4)C[C@@H]3N(C)CC2)CC[N+]1(C)C
inactive: all assays above

O=C(O)[C@H](O)[C@@H](O)[C@H](O)[C@H](O)CO
inactive: all assays above

CCCCCC[C@@H](O)C/C=C\CCCCCCCC(=O)O
inactive: all assays above

Cc1ccc(C(=O)c2ccc(CC(=O)O)n2C)cc1
inactive: all assays above

O=C(O)COc1ccc(C(=O)c2cccs2)c(Cl)c1Cl
inactive: all assays above

O=C(OCc1ccccc1)c1ccccc1
inactive: all assays above

CN1CCN(c2cc3c(nn2)Oc2ccccc2N3C)CC1
inactive: all assays above

CC1OC1P(=O)(O)O (stereo not drawn)
inactive: all assays above

CCC1C(=O)OCC1Cc1cncn1C (stereo not drawn)
inactive: all assays above

C=CC(N)CCC(=O)O (stereo not drawn)
inactive: all assays above

CCCCCCOc1ccccc1C(N)=O
inactive: all assays above

O=C(O)[C@H](CC(=O)N1C[C@H]2CCCC[C@H]2C1)Cc1ccccc1
inactive: all assays above

C=CCCCCCCCCC(=O)O
inactive: all assays above

C=CCN1C(=O)C(CC(C)C)NC1=S (stereo not drawn)
inactive: all assays above

C=C(Nc1ccc(OCC)cc1)Nc1ccc(OCC)cc1
inactive: all assays above

O=C(O)c1ccccc1Nc1cccc(C(F)(F)F)c1
inactive: all assays above

CC1(C)C[C@@H]1C(=O)N/C(=C\CCCCSC[C@H](N)C(=O)O)C(=O)O
inactive: all assays above

O=c1[nH]c2ccccc2n1CCCN1CCN(C(c2ccccc2)c2ccccc2)CC1
active: ICS 7.94 µM | N140 11.2 µM
inactive: HB3 | JCK

Cc1ccccc1CNc1ncnc2c1ncn2C1OC(CO)C(O)C1O (stereo not drawn)
inactive: all assays above

O=C(O)Cc1ccc(-c2ccccc2)cc1
inactive: all assays above

CC1(C)[C@@H](O)CC[C@]2(C)[C@H]3C(=O)C=C4[C@@H]5C[C@@](C)(C(=O)O)CC[C@]5(C)CC[C@@]4(C)[C@]3(C)CC[C@@H]12
inactive: all assays above

C#C[C@]1(O)CC[C@H]2[C@@H]3CCc4cc(O)ccc4[C@H]3CC[C@@]21C
inactive: all assays above

CCCOC(=O)c1ccc(O)cc1
inactive: all assays above

Nc1c(CC(=O)O)cccc1C(=O)c1ccc(Br)cc1
inactive: all assays above

CCCCCCCCCCCCCCCC(=O)OC(C)C
inactive: all assays above

Nc1ccc(C(=O)O)c(O)c1
inactive: all assays above

COc1cc(CNC(=O)CCCC/C=C/C(C)C)ccc1O
inactive: all assays above

CN1[C@@H]2CC[C@H]1CC(OC(=O)C(CO)c1ccccc1)C2 (stereo partly drawn)
inactive: all assays above

O=C(/C=C/c1ccccc1)NCCO
inactive: all assays above

CCOC(=O)c1ccccc1O
inactive: all assays above

Cc1cc(O)c2ccccc2c1O
not listed: ICS | PC26
inactive: all other assays above

Cc1c(Nc2ncccc2C(=O)O)cccc1C(F)(F)F
inactive: all assays above

NC(=O)C(c1ccccc1)(c1ccccc1)[C@@H]1CCN(CCc2ccc3c(c2)CCO3)C1
active: ICS 7.08 µM
inactive: HB3 | JCK | PAD

O=C(O)c1cc(O)c(O)c(O)c1
inactive: HB3 | P94_40 | PAD | PC15 | PC26 | PC49

Oc1c(Br)cc(Br)c2cccnc12
not listed: ICS
inactive: all other assays above

O=C1CN(/N=C/c2ccc(-c3ccc([N+](=O)[O-])cc3)o2)C(=O)N1
not listed: P93_24 | PC26 | PC49
inactive: all other assays above

CN1[C@@H](CC(=O)c2ccccc2)CCC[C@H]1C[C@H](O)c1ccccc1
active: ICS 11.2 µM | N140 17.8 µM | P94_40 11.2 µM | PC49 7.08 µM
inactive: HB3

CN(C)c1ccc(C(=C2C=CC(=[N+](C)C)C=C2)c2ccccc2)cc1
inactive: JCK | PC49
active: HB3 11.2 µM | ICS 2.24 µM | P93_24 10 µM

Nc1ccc(O)c(C(=O)O)c1
not listed: P93_24
inactive: all other assays above

CC(N)C(=O)OC(C)(C)Cc1ccc(Cl)cc1 (stereo not drawn)
inactive: HB3 | JCK | PAD

CN1[C@@H]2CC[C@H]1CC(OC(c1ccccc1)c1ccccc1)C2 (stereo partly drawn)
active: ICS 10 µM and 11.2 µM | JCK 11.2 µM | P94_40 10 µM | PAD 11.2 µM | PC15 10 µM | PC49 3.55 µM and 1.41 µM
inactive: HB3

O=C(O)/C=C/C(O)c1ccc(Cl)cc1 (stereo not drawn)
inactive: all assays above

COc1cc(/C=C/C(=O)N2CCN(CC(=O)N3CCCC3)CC2)cc(OC)c1OC
inactive: HB3 | JCK | P94_40 | PC15 | PC49
active: ICS 11.2 µM

COC(=O)C1=C(C)NC(C)=C(C(=O)OCC(C)C)C1c1ccccc1[N+](=O)[O-] (stereo not drawn)
active: ICS 3.55 µM | P93_24 10 µM

c1ccc2sc(SSc3nc4ccccc4s3)nc2c1
inactive: all assays above

COc1cc(/C=C/C(=O)CC(=O)/C=C/c2ccc(O)c(OC)c2)ccc1O
inactive: JCK | PC49
active: PC26 9.53 µM

N=c1ccn2c(n1)O[C@H]1[C@H](O)[C@@H](CO)O[C@H]12
not listed: P94_40
inactive: all other assays above

C[S+](CC[C@H](N)C(=O)O)C[C@H]1O[C@@H](n2cnc3c(N)ncnc32)[C@H](O)[C@@H]1O (stereo partly drawn)
active: N140 1 µM
not listed: P93_24 | P94_40 | PAD
inactive: all other assays above

CCCC(=O)OC[C@@H](OC(=O)CCC)[C@@H](OC(=O)CCC)[C@H](Cn1c2nc(=O)[nH]c(=O)c-2nc2cc(C)c(C)cc21)OC(=O)CCC
inactive: JCK | PC15 | PC26 | PC49

c1ccc2sc(SN3CCOCC3)nc2c1
active: ICS 12.6 µM
not listed: N140 | P93_24 | PAD
inactive: all other assays above

CCCCC[C@H](O)/C=C/[C@@H]1[C@@H](C/C=C\CCCC(=O)O)[C@@H](O)C[C@H]1O
not listed: PC26
inactive: all other assays above

Cc1ccc(O)c(-n2nc3ccccc3n2)c1
inactive: all assays above

CCCSc1ccc2nc(NC(=O)OC)[nH]c2c1
not listed: P94_40
inactive: all other assays above

Cc1nc2ccccc2n1Cc1ccc(Cl)cc1
not listed: HB3 | ICS | N140
inactive: all other assays above

COc1ccc(/C=C/C(=O)Nc2ccccc2C(=O)O)cc1OC
not listed: PC15
inactive: all other assays above

CC1(C)S[C@@H]2[C@H](NC(=O)[C@H](NC(=O)N3CCN(S(C)(=O)=O)C3=O)c3ccccc3)C(=O)N2[C@H]1C(=O)O
inactive: all assays above

Nc1cc(-c2ccncc2)c[nH]c1=O
not listed: PC26
inactive: all other assays above

O=C(Nc1ccc(C(=O)O)c(O)c1)c1ccccc1
not listed: P93_24
inactive: all other assays above

O=C(CCN1CCN(CCO)CC1)N1c2ccccc2Sc2ccc(C(F)(F)F)cc21
active: ICS 11.2 µM | N140 12.6 µM | P93_24 12.6 µM
inactive: JCK | PAD

CC(=O)[C@]1(O)Cc2c(O)c3c(c(O)c2[C@@H](O[C@H]2C[C@H](N)[C@H](O)[C@H](C)O2)C1)C(=O)c1c(O)cccc1C3=O
active: HB3 7.94 µM | ICS 2 µM | JCK 11.2 µM | N140 10 µM | P93_24 7.94 µM | P94_40 10 µM | PAD 12.6 µM | PC15 7.94 µM | PC49 8.91 µM

CCOc1ccc2nc(S(N)(=O)=O)sc2c1
not listed: P93_24 | P94_40 | PC15
inactive: all other assays above

CCCCCCCCCCCC(=O)[O][Sn]([CH2]CCC)([CH2]CCC)[O]C(=O)CCCCCCCCCCC
not listed: ICS | PC26
inactive: all other assays above

COc1ccc(-c2cc(=S)ss2)cc1
active: ICS 7.94 µM
not listed: P93_24 | P94_40 | PAD
inactive: all other assays above

CCCCCCCCCCCCCCCCCC(=O)O
inactive: all assays above

Clc1ccccc1-c1nc(-c2ccncc2)no1
inactive: HB3 | JCK | P94_40 | PC26 | PC49
